The results in this text go back to PubChem BioAssay (NCATS).

Activity calls are given as the source filed them. Calls come from the whole dose curve; as a rule, active = well fitted curve in the direction sought with a large enough effect; inconclusive = small, poorly fitted or top-dose-only effect, or another doubt; inactive = no such curve, though single readings can be large or run the other way.

The experiment deals with Thyrotropin receptor (Homo sapiens) (UniProt P16473). Nature of the experiment: qHTS Assay for Antagonists of the Thyroid Stimulating Hormone Receptor (AID 488980). The conditions noted are these: TSHR-expressing cells, cAMP antagonist read-out; series mostly up to 57.5 µM. An excerpt: TSH is an alpha/beta heterodimeric glycoprotein hormone secreted from the anterior pituitary gland which belongs to the glycoprotein hormone family. The actions of TSH are mediated by a seven-transmembrane receptor, which upon TSH binding couples preferentially to the G-alpha (s) protein (Gs), resulting in activation of adenylate cyclase and increase in cyclic adenosine 3', 5' monophosphate (cAMP). The TSH receptor (THSR) is mainly expressed in thyroid follicular cells and regulates their growth and function. This cell based assay was conducted on a TSHR transfected HEK 293 cell line, measuring cAMP stimulation using antibody-based Homogeneous Time Resolved Fluorescence (HTRF).
Sequence of Thyrotropin receptor (Homo sapiens) (P16473 whole entry, looked up): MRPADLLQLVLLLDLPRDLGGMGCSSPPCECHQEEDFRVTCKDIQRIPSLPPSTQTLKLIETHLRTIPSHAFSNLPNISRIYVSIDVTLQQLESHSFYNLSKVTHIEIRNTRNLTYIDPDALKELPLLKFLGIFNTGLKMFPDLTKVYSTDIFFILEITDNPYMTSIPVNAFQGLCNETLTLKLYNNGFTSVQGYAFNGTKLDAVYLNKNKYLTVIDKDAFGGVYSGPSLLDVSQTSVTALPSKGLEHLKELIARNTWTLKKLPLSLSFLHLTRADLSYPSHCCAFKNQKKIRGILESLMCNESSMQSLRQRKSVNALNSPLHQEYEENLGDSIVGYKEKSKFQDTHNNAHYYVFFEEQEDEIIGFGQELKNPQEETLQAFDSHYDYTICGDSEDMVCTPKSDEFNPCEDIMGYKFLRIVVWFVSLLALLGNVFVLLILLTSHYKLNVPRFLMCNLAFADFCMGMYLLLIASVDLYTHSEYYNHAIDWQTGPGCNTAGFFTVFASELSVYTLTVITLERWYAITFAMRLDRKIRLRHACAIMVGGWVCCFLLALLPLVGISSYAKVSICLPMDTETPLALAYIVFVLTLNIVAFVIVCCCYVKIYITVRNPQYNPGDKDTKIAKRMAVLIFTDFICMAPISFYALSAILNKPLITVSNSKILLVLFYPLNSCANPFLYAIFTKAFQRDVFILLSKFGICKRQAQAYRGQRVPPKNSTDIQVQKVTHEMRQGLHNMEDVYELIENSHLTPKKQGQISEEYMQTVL
Our goal is to identify small molecules that will inhibit (antagonize) the thyroid-stimulating hormone receptor (TSHR), a member of the 7 transmembrane-spanning receptor (7TMR) family of cell surface receptors. TSHR-mediated hyperthyroidism is important in thyroid pathology. The development of small molecule antagonists of TSHR may lead to therapeutic approaches for TSHR-mediated hyperthyroidism caused by constitutively activating mutations or stimulating auto-antibodies associated with Graves' disease. Graves' disease is the leading cause of hyperthyroidism and is caused by autoantibodies that stimulate TSHR (TsAbs) causing thyroid growth and unregulated overproduction of thyroid hormones and existing treatments have liabilities (agranulocytosis). In addition, TSHRs are known to be expressed in multiple extrathyroidal tissues including bone, brain, kidney, testis, fat and cells of the immune system but the role of the TSHR in these tissues is not clear. Therefore, TSHR antagonists/inverse agonists could be used as probes of extrathyroidal TSHR function. Finally, TSHR inverse agonists, which are a subclass of antagonists that inhibit agonist-independent (or basal or constitutive) TSHR signaling, could be used to inhibit TSH-independent signaling in patients with recurrent or metastatic thyroid cancer who are receiving thyroid hormone to suppress TSH.
An anti cAMP antibody contains a fluorescent cryptate tag (excitation 337 nm; emission 620 nm) and the acceptor is cAMP-d2 (excitation 620 nm; emission 665 nm). When antibody and cAMP-d2 interact and are excited by a 337 nm light, a FRET occurs resulting in emission at 665 nm. The assay is competition between cAMP-d2 and cAMP (from the cell lysate). The homogeneous protocol allows for one step dispense after stimulation that is automation friendly.
Step, Parameter, Value, Description
1, Cells, 3 uL, 2000 TSHR freshly harvested cells/well 1536 TC treated White solid bottom plate (Cells resuspended in 10 mM HEPES buffered HBSS and 70 uM RO 20-1724)
2, Compound, 23 nL, Libraries and controls
3, Compound, 1 uL, EC80 TSH (4 nM final)
5, Reagent, 2 uL, cAMP antibody diluted 1:20 in lysis buffer
6, Time, 30 minutes, Room temperature
7, Detector, HTRF settings, Viewlux
(qHTS replaces the single test concentration by a dilution series.)
For the compound `CN(C)CCC(c1ccccc1)c1ccccn1` (stereo unspecified), the outcome was inactive.

With `CCCNC(=O)NS(=O)(=O)c1ccc(Cl)cc1`, the outcome was inactive.

As to `CC(C)NCC(O)COc1cccc2[nH]ccc12` (stereo unspecified), the result was inactive.

Take `O=C1NCC2(CCN(CCc3ccccc3)CC2)O1`: the result was inactive.

`CCN(CC)CCNC(=O)c1ccc(N)cc1`: the result was inactive.

With `CCN(CC)C(=O)c1ccc(O)c(OC)c1`, the result was inactive.

On to `COc1cccc(-c2cc(=O)c3ccccc3o2)c1N`, for which the result was inactive.

On to `COc1ccccc1N1CCN(CCCNc2cc(=O)n(C)c(=O)n2C)CC1`, for which the result was inactive.

`CC(=O)CCCCn1c(=O)c2c(ncn2C)n(C)c1=O`: the result was inactive.

With `Cc1cccc(C)c1OCC(C)N` (stereo unspecified), the result was inactive.

Take `O=c1cc(-c2ccc(O)cc2)oc2cc(O)cc(O)c12`: the outcome was inactive.

Take `CC1=C(/C=C/C(C)=C/C=C/C(C)=C/C(=O)Nc2ccc(O)cc2)C(C)(C)CCC1`: the result was inactive.

For `CCCCC1C(=O)N(c2ccccc2)N(c2ccccc2)C1=O`, the outcome was inactive.

Turning to `COC(=O)[C@@H]1[C@H]2C[C@H]3c4[nH]c5ccccc5c4CCN3C[C@@H]2CC[C@@H]1O`, the outcome was inactive.

Turning to `O=C1NC(=O)C(c2ccccc2)(c2ccccc2)N1`, the result was inactive.

On to `CC1(C)CCC2=C(O1)c1ccccc1C(=O)C2=O`, for which the outcome was inactive.

Consider `CC(C)(C)c1ccc(C(O)CCCN2CCC(C(O)(c3ccccc3)c3ccccc3)CC2)cc1` (stereo unspecified), for which the result was inactive.

Take `Clc1ccc(Cn2c(CN3CCCC3)nc3ccccc32)cc1`: the outcome was inactive.

Regarding `O=c1c(-c2ccc(O)cc2)coc2cc(O)ccc12`, the outcome was inactive.

On to `CC/C(=C(\c1ccccc1)c1ccc(OCCN(C)C)cc1)c1ccccc1`, for which the result was inactive.

Turning to `CC(=O)c1ccc(S(=O)(=O)NC(=O)NC2CCCCC2)cc1`, the result was inactive.

For `CC(=O)N[C@@H](CS)C(=O)O`, the result was inactive.

`O=C(O)CCc1nc(-c2ccccc2)c(-c2ccccc2)o1`: the outcome was inactive.

For `CCN1CCC[C@H]1CNC(=O)c1cc(S(N)(=O)=O)ccc1OC`, the result was inactive.

With `CC(C)OC(=O)C(C)(C)Oc1ccc(C(=O)c2ccc(Cl)cc2)cc1`, the outcome was inactive.

Turning to `CCN(CC)CCOC(=O)c1ccc(N)cc1`, the result was inactive.
